{"source": "PubChem BioAssay AID624414", "about": "(National Center for Advancing Translational Sciences (NCATS), 2012)", "note": "Among all 410,000 compounds or so, about 480 (0.12%) were called active. The list comes from a sample in which actives are over-represented; it also holds similar structures and randomly drawn compounds. A number with no mark means an inactive call. No stated cut-off is given here; in the data, active means activation above about 50%; inconclusive means mostly about 30% to 49%; inactive means weaker than that."}
{"molecular_target": "Mucolipin-1 (Homo sapiens) (UniProt Q9GZU1)", "sequence (Q9GZU1 whole entry, looked up)": "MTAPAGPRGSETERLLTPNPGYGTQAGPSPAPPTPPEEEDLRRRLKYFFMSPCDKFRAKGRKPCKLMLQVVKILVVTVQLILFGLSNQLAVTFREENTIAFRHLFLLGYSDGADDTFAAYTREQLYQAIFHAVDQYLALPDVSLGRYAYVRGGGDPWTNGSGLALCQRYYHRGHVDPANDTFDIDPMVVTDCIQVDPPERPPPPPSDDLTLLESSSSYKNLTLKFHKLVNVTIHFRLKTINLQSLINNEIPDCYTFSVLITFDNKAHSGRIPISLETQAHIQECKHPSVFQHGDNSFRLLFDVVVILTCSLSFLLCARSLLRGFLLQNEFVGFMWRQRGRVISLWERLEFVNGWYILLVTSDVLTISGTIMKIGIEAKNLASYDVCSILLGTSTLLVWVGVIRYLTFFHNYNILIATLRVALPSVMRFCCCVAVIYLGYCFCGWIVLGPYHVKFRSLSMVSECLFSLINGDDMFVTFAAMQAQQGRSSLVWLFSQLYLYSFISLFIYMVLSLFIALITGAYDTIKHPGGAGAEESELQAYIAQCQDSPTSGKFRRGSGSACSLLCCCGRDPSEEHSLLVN", "test": "qHTS for Agonists of the Human Mucolipin Transient Receptor Potential 1 (TRPML1); further: 0% is about no effect", "settings": "TRPML1-expressing cells, Ca2+ dye fluorescence, FDSS; stronger effect = higher value", "source_text": "Mutations of human Mucolipin transient receptor potential 1 (TRPML1) cause type IV mucolipidosis (ML4), a devastating neurodegenerative disease in young children. […] Currently, there is no treatment for ML4. […] Under physiological conditions, TRPMLs regulate membrane trafficking by transducing information about PI(3,5)P2 levels into changes in juxtaorganellar Ca2+, thereby triggering membrane fusion/fission events in the late endocytic pathways (endolysosomal trafficking). In addition, TRPML1 mediates release of Fe2+ from late endosomes and lysosomes, which is essential for cellular iron metabolism. Thus, impaired ion (Ca2+ and Fe2+) homeostasis underlies lysosomal dysfunction and ML4 phenotypes. In ML4 cells, the problem is twofold. First, defective Ca2+-dependent membrane trafficking due to TRPML1-deficiency causes accumulation of lipids and other bio-materials in the lysosome. The second strike comes from the lysosomal iron overload (due to impairment of TRPML1's Fe2+ conductivity), which converts the accumulated materials into the nondegradable (resistant to lysosomal degradation) lipofuscin (also called aging pigment) in the lysosome. Lipofuscin accumulation dramatically compromises the functions of lysosomes.\nNiemann-Pick type C (NPC) disease is another lysosome storage disease (LSD) with severe neurodegeneration during the childhood. Currently, there is no cure for NPC. […] Thus, TRPML1 is likely to be an essential regulator of lysosome ion homeostasis. We specifically hypothesize that stimulating TRPML1's Fe2+/Ca2+ channel activity in the lysosome using synthetic agonists can alleviate neurodegeneration associated with ML4 or NPC.\nTo this end, a high throughput screen was developed in a miniaturized format to screen against the Molecular Libraries Small Molecule Repository (MLSMR) to find small molecules that act either as inhibitors or agonist against the TRPML1 channel.\nNIH Chemical Genomics Center [NCGC]\nNIH Molecular Libraries Probe Centers Network [MLPCN]\nAssay Submitter (PI): Haoxing Xu, University of Michigan Ann Arbor\nTRPML1-DL cells are dissociated from flasks, counted and, brought up to a density of 500,000 cells per mL of media containing a 1X Tet inducer. Using a Multidrop Combi, 3uL of this cell solution is dispensed to each well of a 1536 TC treated, black, clear bottom hi base plate for a final cell density of 1,500 cells per well. The assay plates are incubated overnight (approximately 16 hours) at 37 degrees C and 5% CO2. Using a Multidrop Combi, 2uL of ABD Ca8 no wash dye plus quencher is added to each well. The assay plates incubate at room temperature in the dark for 45-90 minutes. The assay plate is read on the FDSS using the following protocol: 10 second baseline read, 23nL of compounds and controls are added using 1536 pintool, agonist read for 110 seconds, 1 uL EC80 addition (4uM final 54-4 diluted in media), antagonist read for 110 seconds."}
{"smiles": "COc1ccccc1CN1CCC(CNC(=O)c2cnn(-c3cccc(Cl)c3)c2C2CCN(C(=O)OC(C)(C)C)CC2)CC1", "activation": "1.58%"}
{"smiles": "COc1cc2[nH]c(C)c(CCN3CCN(c4ccccc4)CC3)c2cc1OC", "activation": "-0.545%"}
{"smiles": "CCN1/C(=C/c2ccc3ccc(C)cc3[n+]2CC)Sc2ccccc21", "activation": "70.1% (active)"}
{"smiles": "COc1cc(NS(=O)(=O)c2cccs2)cc(OC)c1", "activation": "-1.48%"}
{"smiles": "O=C(COC(=O)c1ccccc1OCCOc1ccccc1)Nc1cccc(Br)c1", "activation": "-1.41%"}
{"smiles": "Cc1ccc(CNC(=O)c2ccccc2CCc2ccccc2)cc1", "activation": "0.628%"}
{"smiles": "O=C(Nc1ccc([N+](=O)[O-])cc1)c1cnn2c1NC(=C1CC1)C=C2C(F)F", "activation": "-0.353%"}
{"smiles": "CC(C)(C)n1ncc2c(=O)n(Cc3ccc(C(=O)c4ccccc4)cc3)cnc21", "activation": "2.07%"}
{"smiles": "CCOC1=C2CN(S(=O)(=O)c3ccc(C)cc3)[C@H](c3cccs3)C[C@H]2[C@H]2C(=O)N(c3ccccc3)C(=O)[C@H]2C1", "activation": "64.2% (active)"}
{"smiles": "O=C(c1cnn2c1NC(=C1CC1)C=C2C(F)F)N1CCc2ccccc2C1", "activation": "-0.995%"}
{"smiles": "COc1cc(OC)c(OC)cc1/C=C1\\C=Cc2ccccc21", "activation": "-0.666%"}
{"smiles": "COc1cc([N+](=O)[O-])ccc1NC(=S)N1CCN(c2ccccn2)CC1", "activation": "0.452%"}
{"smiles": "CN(C)c1ccc(/C=C/c2sc3ccccc3[n+]2C)cc1", "activation": "-0.317%"}
{"smiles": "COc1cc(OC)c(/C=C/c2ccnc3ccccc23)c(OC)c1", "activation": "-0.602%"}
{"smiles": "COc1ccc(NC(=O)c2sc3nc(C)nc(N4CCN(c5ccccn5)CC4)c3c2C)c(OC)c1", "activation": "105% (active)"}
{"smiles": "CCOc1ccc2oc(=O)cc(CN3CCN(C(=O)c4ccc(F)cc4)CC3)c2c1", "activation": "0.651%"}
{"smiles": "CCOC(=O)CNC(=O)c1cc2c(=O)n3cccc(C)c3nc2s1", "activation": "0.461%"}
{"smiles": "CN(C)c1ccc(/C=C2\\C=Cc3ccccc32)cc1Br", "activation": "0.0951%"}
{"smiles": "CC(=O)Nc1ccc(S(=O)(=O)N2N=NC3C2C2CC4C3(CN(C(=O)OC(C)(C)C)S4(=O)=O)O2)cc1", "note": "(stereo not given)", "activation": "0.118%"}
{"smiles": "O=C(COc1ccccc1C(=O)Nc1ccccc1)Nc1cccc(F)c1", "activation": "-0.0642%"}
{"smiles": "CN(C)c1ccc(/C=N\\Nc2ccc([N+](=O)[O-])cc2[N+](=O)[O-])cc1Cl", "activation": "-0.0634%"}
{"smiles": "CC(C)(C)OC(=O)N(Cc1ccco1)S(=O)(=O)c1ccccc1Br", "activation": "0.62%"}
{"smiles": "C[N+]1(CC(=O)c2cccs2)CCOCC1", "activation": "-0.317%"}
{"smiles": "CCC(=O)N(Cc1ccccc1)c1ccccn1", "activation": "-0.645%"}
{"smiles": "CCCOc1ccc(C2c3c(-c4ccccc4O)n[nH]c3C(=O)N2Cc2cccnc2)cc1", "note": "(stereo not given)", "activation": "1.02%"}
{"smiles": "OC(CBr)CN1CCCCC1", "note": "(stereo not given)", "activation": "-0.38%"}
{"smiles": "CCOC(=O)c1c(NC(=O)COc2cc(C)ccc2C(C)C)sc(C)c1C", "activation": "1.35%"}
{"smiles": "Cc1nc(N2CCN(c3ccccn3)CC2)c2c(C)c(C(=O)Nc3ccc(F)c(Cl)c3)sc2n1", "activation": "-0.23%"}
{"smiles": "COc1cc2nc(Cl)nc(NC3CC3)c2cc1OC", "activation": "-0.998%"}
{"smiles": "Cc1ccc(CNC(=O)c2cccc3c2C(=O)c2ccc(N4CCC(C)CC4)cc2S3(=O)=O)cc1", "activation": "66.9% (active)"}
{"smiles": "CC(=O)c1ccc[n+](C(C)CCC(C)[n+]2cccc(C(C)=O)c2)c1", "note": "(stereo not given)", "activation": "-0.159%"}
{"smiles": "Cc1cc[n+](C2CCCCC2)cc1", "activation": "3.69%"}
{"smiles": "CC1=C(c2ccc(F)cc2)S(=O)(=O)N=C1N1CCC(C(=O)NCCc2ccccc2C)CC1", "activation": "2.54%"}
{"smiles": "Cc1ccc(C=O)cc1Cl", "activation": "-0.475%"}
{"smiles": "Cc1cccc(N2CCN(C(c3ccc(N(C)C)cc3)c3nnnn3C(C)(C)C)CC2)c1C", "note": "(stereo not given)", "activation": "-0.374%"}
{"smiles": "CCCc1cc(=O)n2[nH]c(NCc3ccc(CC)cc3)nc2n1", "activation": "-0.211%"}
{"smiles": "CN1C(=O)c2cccc3c(N)ccc(c23)C1=O", "activation": "85.5% (active)"}
{"smiles": "Cc1ccc(NC(=O)c2ccc(CN3CC(=O)N4CCCCC4C3=O)cc2)c(Cl)c1", "note": "(stereo not given)", "activation": "2.76%"}
{"smiles": "O=C(c1ccc2c(c1)N(Cc1ccccc1)C(=O)c1ccccc1S2(=O)=O)N1CCC(Cc2ccccc2)CC1", "activation": "0.0562%"}
{"smiles": "Nc1c(C(=O)c2cccs2)sc2nsc(SCCN3CCCCC3)c12", "activation": "56.3% (active)"}
{"smiles": "COc1ccc(-c2nc(=N)sn2-c2ccccc2)cc1", "activation": "12.5%"}
{"smiles": "Cc1csc(NCC(=O)c2c[nH]c3ccccc23)n1", "activation": "-0.545%"}
{"smiles": "CN(C)c1ccc(/C=C2\\NC(=S)N(Cc3ccccc3)C2=O)cc1", "activation": "66.5% (active)"}
{"smiles": "Cc1ccc(CCNC(=O)Cn2c(-c3cccs3)cc3cc(F)ccc32)cc1", "activation": "-0.443%"}
{"smiles": "COc1cccc(-c2nnc3n(CCc4ccccc4)c(=O)c4ccccc4n23)c1O", "activation": "1.15%"}
